Reference: PubChem BioAssay (EPA / NIEHS)
Several values for one entry are separate records, joined by “and”; a condition that tells them apart may be missing. Equal values may be shown once. Some compounds were tested as several samples or in several runs, with calls that do not always agree. Activity calls are given as the source filed them. Rule for the calls: active = hit-call score of the fitted dose curve at least 0.9, where 1 is the maximum; inactive = score below 0.9.

Assays:
[1] = read-out: TIMP metallopeptidase inhibitor 2 (TIMP2), TIMP2 (gene 7077); assay: BSK_hDFCGF_TIMP2: BioMAP Diversity Plus: hDFCGF Assay for TIMP metallopeptidase inhibitor 2 (TIMP2) Biomarker Activity (AID 2284289); settings: primary human foreskin fibroblasts
How it was run: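 Primary human foreskin fibroblasts in the hDFCGF system, dosed for 24 h; TIMP-2 level measured by ELISA, fitted in the positive direction against DMSO; cytotoxicity checked in parallel by sulforhodamine B total protein staining.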

[2] = read-out: Thrombomodulin, THBD (gene 7056); assay: BSK_LPS_Thrombomodulin: BioMAP Diversity Plus: LPS Assay for Thrombomodulin Biomarker Activity (AID 2284296); settings: primary human HUVEC with PBMC
Description: BSK_LPS is a cell-based, multiplexed-readout assay that uses umbilical vein endothelium and peripheral blood mononuclear cells, a human vascular primary cell co-culture, with measurements taken at 24 hours after chemical dosing in a 96-well plate.BSK_LPS_Thrombomodulin is an assay component measured in the BSK_LPS assay. It measures Thrombomodulin antibody related to regulation of gene expression using ELISA technology.Data from the assay component BSK_LPS_Thrombodulin was analyzed at the endpoint, BSK_LPS_Thrombomodulin, in the positive analysis fitting direction relative to DMSO as the negative control and baseline of activity. Using a type of binding reporter, gain or loss-of-signal activity can be used to understand protein changes. To generalize the intended target to other relatable targets, this assay endpoint is annotated to the 'gpcr' intended target family, where the subfamily is 'rhodopsin-like receptor'.
(§1) The levels of cell surface (or secreted, indicated by the prefix "s") biomarker endpoints were measured by ELISA. Overt cytotoxicity to cells in confluent adherent cultures (all systems other than the BT system) was assessed by measuring total protein levels using sulforhodamine B (SRB) staining in parallel cultures at the time of biomarker measurements, indicated as SRB endpoints. For proliferation assays for adherent cell types, individual cell types are cultured at sub-confluence and relative cell numbers quantified by SRB staining at time points optimized for each system (48 h: 3C and CASM3C systems; 72 h: BT and HDF3CGF systems; 96 h: SAg system). SRB was performed by staining cells with 0.1% SRB after fixation with 10% TCA and reading wells at 560 nm.Viability and proliferation of PBMC (T cells) was quantified by Alamar Blue reduction for the SAg and BT systems. For PBMC viability (referred to as PBMC Cytotoxicity within the assay endpoint names), cells were plated (75,000/well in a 96-well plate) and then chemical samples added for 1 h before addition of activators, SEB and TSST-1 (20 ng/mL final concentration each). Cells were incubated for 90 h. Then, Alamar Blue (20 uL/well) (Invitrogen, Cat DAL1100) was added for 6 h, and the plates were read with a fluorescence microplate reader at 546/580 nm (excitation/emission). For PBMC proliferation, cells were plated and activated as above but incubated for only 16 h prior to addition of Alamar Blue. Plates were read after 6 h.

[3] = read-out: Interleukin-1 alpha (IL1a), IL1A (gene 3552); assay: BSK_IMphg_IL1a: BioMAP Diversity Plus: IMphg Assay for Interleukin-1 alpha (IL1a) Biomarker Activity (AID 2284290); settings: primary human endothelial cells with macrophages
Description: BSK_IMphg is a cell-based, multiplexed-readout assay that uses venular endothelial cells and macrophages, a human vascular primary cell, with measurements taken at 24 hours after chemical dosing in a microplate: 96-well plate.BSK_IMphg_IL1a is an assay component measured in the BSK_IMphg assay. It measures IL-1a antibody related to regulation of gene expression using ELISA technology.Data from the assay component BSK_IMphg_IL1a was analyzed at the endpoint, BSK_IMphg_IL1a, in the positive analysis fitting direction relative to DMSO as the negative control and baseline of activity. Using a type of binding reporter, gain or loss-of-signal activity can be used to understand protein changes. To generalize the intended target to other relatable targets, this assay endpoint is annotated to the 'cytokine' intended target family, where the subfamily is 'interleukins'.
as §1

[4] = read-out: E-selectin (Homo sapiens) (UniProt P16581); assay: BSK_IMphg_ESelectin: BioMAP Diversity Plus: IMphg Assay for Eselectin Biomarker Activity (AID 2284291); settings: primary human endothelial cells with macrophages
How it was run: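 Human venular endothelial cell–macrophage co-culture, E-selectin measured by ELISA 24 h after chemical dosing. Signal fitted in the positive direction against DMSO as negative control and baseline.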

[5] = BSK_IMphg_SRB: Viability Assessment in the BioMAP Diversity Plus: IMphg Assay (AID 2284292); settings: primary human endothelial cells with macrophages;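 note: measured one day after compound addition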
How it was run: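 Human venular endothelial cells with macrophages, 24 h after chemical dosing; total protein by 0.1% SRB staining after 10% TCA fixation, read at 560 nm. Positive-direction fitting versus DMSO baseline.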

[6] = read-out: Macrophage colony-stimulating factor (MCSF), CSF1 (gene 1435); assay: BSK_IMphg_MCSF: BioMAP Diversity Plus: IMphg Assay for Macrophage colony-stimulating factor (MCSF) Biomarker Activity (AID 2284293); settings: primary human endothelial cells with macrophages
How it was run: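 Co-culture of human venular endothelial cells and macrophages, 24 hours of chemical exposure. M-CSF quantified by ELISA, with parallel SRB total-protein staining for cytotoxicity; activity fitted relative to DMSO.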

[7] = read-out: Interleukin-10 (IL10), IL10 (gene 3586); assay: BSK_IMphg_IL10: BioMAP Diversity Plus: IMphg Assay for Interleukin-10 (IL10) Biomarker Activity (AID 2284294); settings: primary human endothelial cells with macrophages
How it was run: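 Human venular endothelial cells cocultured with macrophages, dosed 24 h; IL-10 measured by ELISA, activity relative to DMSO. Cytotoxicity assessed in parallel cultures by sulforhodamine B total-protein staining.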

[8] = BSK_IMphg_SRB.Mphg: Macrophage Viability Assessment in the BioMAP Diversity Plus: IMphg Assay (AID 2284295); settings: primary human endothelial cells with macrophages
How it was run: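 Venular endothelial cells co-cultured with macrophages, read 24 h after dosing. Total protein measured by 0.1% SRB staining after 10% TCA fixation, absorbance at 560 nm. Fitted in positive direction against DMSO baseline.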

[9] = IUF_NPC2c_oligodendrocyte_migration_120hr: Leibniz Research Institute for Environmental Medicine (IUF) 120-hour Neural Progenitor Cell Migration Assay for Oligodendrocyte Migration (NPC2c) (AID 2284297);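 note: O4-positive oligodendrocyte migration distance divided by radial glia migration distance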
How it was run: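 Using fetal brain neural progenitor spheres differentiating in N2 medium at 37C, compounds were present for 120 h. Oligodendrocyte migration distance, normalized to radial glia migration, was measured from imaged O4 staining.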

[10] = IUF_NPC2a_radial_glia_migration_120hr: Leibniz Research Institute for Environmental Medicine (IUF) 120-hour Neural Progenitor Cell Migration Assay for Radial Glia Migration (NPC2a) (AID 2284298)
How it was run: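 Exposure of 0.3 mm primary hNPC spheres runs day 0 to 120 h with a half-volume medium change at day 3. Fixed cells get Hoechst staining; high-content analysis of nuclear positions yields radial glia migration distance per well, compared against DMSO controls.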

Chain of E-selectin (Homo sapiens) (P16581 whole entry, looked up): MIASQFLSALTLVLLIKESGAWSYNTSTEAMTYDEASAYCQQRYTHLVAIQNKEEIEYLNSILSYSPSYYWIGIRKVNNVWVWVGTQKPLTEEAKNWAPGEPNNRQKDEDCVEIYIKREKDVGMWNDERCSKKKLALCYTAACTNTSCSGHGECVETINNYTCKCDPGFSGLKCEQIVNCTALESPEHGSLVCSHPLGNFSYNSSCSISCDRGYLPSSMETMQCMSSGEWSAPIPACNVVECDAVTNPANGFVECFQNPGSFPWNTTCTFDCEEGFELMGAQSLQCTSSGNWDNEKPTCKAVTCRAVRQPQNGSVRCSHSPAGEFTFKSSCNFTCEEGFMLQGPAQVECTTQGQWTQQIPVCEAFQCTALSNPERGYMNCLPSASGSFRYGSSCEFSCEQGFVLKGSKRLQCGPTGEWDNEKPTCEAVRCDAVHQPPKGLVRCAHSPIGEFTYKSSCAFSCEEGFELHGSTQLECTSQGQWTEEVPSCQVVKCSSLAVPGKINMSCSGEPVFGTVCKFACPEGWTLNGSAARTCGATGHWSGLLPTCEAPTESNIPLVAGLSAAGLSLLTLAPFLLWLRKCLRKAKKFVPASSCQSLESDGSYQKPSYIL

Compound: COc1ccc(O)c(C(C)(C)C)c1
- outcome [1]: inactive
- outcome [2]: inactive

Compound: O=C(O)C(F)(F)C(F)(F)C(F)(F)C(F)(F)C(F)(F)C(F)(F)C(F)(F)C(F)(F)C(F)(F)F
- AC50 [1]: 11.2 µM (active) and 19.7 µM (active)
- outcome [3]: inactive
- AC50 [4]: 47.6 µM (active) and 50.2 µM (active)
- AC50 [5]: 53.8 µM (active) and 46.6 µM (active)
- outcome [6]: inactive
- AC50 [7]: 49.6 µM (active) and 45.5 µM (active)
- AC50 [8]: 44.9 µM (active) and 46.2 µM (active)
- AC50 [2]: 51.4 µM (active) and 54.9 µM (active)

Compound: NS(=O)(=O)C(F)(F)C(F)(F)C(F)(F)C(F)(F)C(F)(F)C(F)(F)C(F)(F)C(F)(F)F
- AC50 [1]: 53.9 µM (active) and 52.3 µM (active)
- AC50 [3]: 53.6 µM (active) and 52.9 µM (active)
- AC50 [4]: 39.9 µM (active) and 30 µM (active)
- AC50 [5]: 51 µM (active) and 48.3 µM (active)
- AC50 [6]: 30 µM (active)
- outcome [6]: inactive
- AC50 [7]: 48.2 µM (active) and 47.2 µM (active)
- AC50 [8]: 43.4 µM (active) and 48.1 µM (active)
- AC50 [2]: 14.5 µM (active)
- outcome [2]: inactive

Compound: O=C(O)C(F)(F)C(F)(F)C(F)(F)C(F)(F)C(F)(F)F
- outcome [1]: inactive
- outcome [3]: inactive
- outcome [4]: inactive
- outcome [5]: inactive
- outcome [6]: inactive
- outcome [7]: inactive
- outcome [8]: inactive
- outcome [2]: inactive

Compound: C=CC(N)=O
- outcome [9]: inactive
- outcome [10]: inactive

Compound: O=S(=O)(O)C(F)(F)C(F)(F)C(F)(F)C(F)(F)F
- outcome [1]: inactive
- outcome [3]: inactive
- outcome [4]: inactive
- outcome [5]: inactive
- outcome [6]: inactive
- outcome [7]: inactive
- outcome [8]: inactive
- outcome [2]: inactive
- outcome [9]: inactive
- outcome [10]: inactive

Compound: CO/C=C(/C(=O)OC)c1ccccc1COc1cccc(C(F)(F)F)n1
- AC50 [9]: 34.6 µM (active)
- AC50 [10]: 33 µM (active)

Compound: CCOP(=S)(OCC)SCSC(C)(C)C
- outcome [9]: inactive
- outcome [10]: inactive

Compound: O=C(O)C(F)(F)C(F)(F)C(F)(F)C(F)(F)C(F)(F)C(F)(F)C(F)(F)C(F)(F)F
- outcome [1]: inactive
- outcome [3]: inactive
- outcome [4]: inactive
- AC50 [5]: 44.9 µM (active)
- outcome [5]: inactive
- outcome [6]: inactive
- AC50 [7]: 39 µM (active) and 21.3 µM (active)
- AC50 [8]: 18 µM (active)
- outcome [8]: inactive
- outcome [2]: inactive

Compound: O=S(=O)(O)C(F)(F)C(F)(F)C(F)(F)C(F)(F)C(F)(F)C(F)(F)F
- outcome [1]: inactive
- outcome [3]: inactive
- AC50 [4]: 37.6 µM (active)
- outcome [4]: inactive
- outcome [5]: inactive
- outcome [6]: inactive
- AC50 [7]: 46.3 µM (active) and 19 µM (active)
- outcome [8]: inactive
- outcome [2]: inactive
- outcome [9]: inactive
- outcome [10]: inactive
